Compounds without any hit were thinned out: in the full panel of roughly 83,000, 20% have a hit.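 How to read the values: 0–100, growth inhibition (40 = 60% inhibited); 0, no net growth; -100 to 0, cell death (-40 = 40% of starting cells died; -100 = all dead).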 The source made the active and inactive calls. The calls were made as follows: active = growth percent below 10; inactive = the rest.
The molecules below were run on SF-268 CNS (assay: NCI-60 one-dose screen, 48 h (100 = growth as untreated, 0 = no growth, -100 = all killed)). Conditions: 10 µM.
For `O=C(Nc1cc(Cl)cc(Cl)c1)Nc1cc(Cl)cc(Cl)c1`, the growth was 9.6% (active).
For `O=C(c1ccc(O)cc1)C1[C@H](c2ccc(Br)cc2)[C@@H](c2ccccc2)NC12C(=O)Nc1ccc(Br)cc12` (some centres undefined), the growth was 10.6% (inactive).
In the case of `COc1ccccc1[C@H]1C(C(=O)c2ccc(O)cc2)C2(N[C@@H]1c1ccccc1)C(=O)Nc1ccc(Br)cc12` (some centres undefined), the growth is reported as 53.1% (inactive).
For `CN1CCN(c2ccc(C(=O)/C=C/c3ccc(C#N)cc3)cc2)CC1`, the growth was 107% (inactive).
In the case of `CC(C)(C)Nc1nc2cc(Cl)c(Cl)cc2nc1S(C)(=O)=O`, the growth is reported as 73.7% (inactive).
With `COc1cc(/C=C/C(=O)c2cc(OC)c(OC)c(OC)c2)ccc1Oc1nc(Nc2ccc(F)cc2)nc(N(C)C)n1` the growth was 27.7% (inactive).
In the case of `C=C1CCC2C3(C)COC(c4cc(F)cc(F)c4)OC3CCC2(C)C1C/C=C1/C(=O)OCC1O` (centres undefined), the growth is reported as 36.7% (inactive).
For `Cc1cc(C(F)(F)F)ccc1C(=O)Nc1sc2c(c1C#N)CCC(=O)C2`, the growth was 17.1% (inactive).
`N#Cc1c(Cl)nc(SCc2ccc(F)cc2)nc1-c1ccc(F)cc1` was tested, and the growth was 96.2% (inactive).

From PubChem BioAssay (NCI)
